According to PubChem BioAssay (Tox21):
Records with an inconclusive call do not appear. Calls of active or inactive are those of the source. Unless noted, the call rests on the fitted dose curve; in most records, active means well fitted curve in the direction sought with a large enough effect in the repeat runs; inconclusive means weak or mixed curves; inactive means no such curve, though single readings can be large; an effect the other way counts as inactive or inconclusive.

Legend:
[1] = qHTS assay to identify small molecule agonists of the estrogen receptor alpha (ER-alpha) signaling pathway in the presence of an antagonist - cell viability counter screen (AID 1259386);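 further: series mostly up to about 92 µM; cells exposed to compounds for 22 h at 37 °C before the viability read; nearly all actives have a fitted effect of over 30% in size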
Outline: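 Fluorescent CellTiter-Fluor viability signal from VM7Luc4E2 cells, with the reagent added during the final hour of a 22hr compound exposure at 37C in the presence of 10.0nM ICI-182,780.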

[2] = target: Progesterone receptor (Homo sapiens) (UniProt P06401); experiment: qHTS assay to identify small molecule agonists of the progesterone receptor (PR) signaling pathway (AID 1346784; calls by dose curve; further: nearly all actives have a fitted effect of over 30% in size)
Chain of Progesterone receptor (Homo sapiens) (P06401 whole entry, looked up): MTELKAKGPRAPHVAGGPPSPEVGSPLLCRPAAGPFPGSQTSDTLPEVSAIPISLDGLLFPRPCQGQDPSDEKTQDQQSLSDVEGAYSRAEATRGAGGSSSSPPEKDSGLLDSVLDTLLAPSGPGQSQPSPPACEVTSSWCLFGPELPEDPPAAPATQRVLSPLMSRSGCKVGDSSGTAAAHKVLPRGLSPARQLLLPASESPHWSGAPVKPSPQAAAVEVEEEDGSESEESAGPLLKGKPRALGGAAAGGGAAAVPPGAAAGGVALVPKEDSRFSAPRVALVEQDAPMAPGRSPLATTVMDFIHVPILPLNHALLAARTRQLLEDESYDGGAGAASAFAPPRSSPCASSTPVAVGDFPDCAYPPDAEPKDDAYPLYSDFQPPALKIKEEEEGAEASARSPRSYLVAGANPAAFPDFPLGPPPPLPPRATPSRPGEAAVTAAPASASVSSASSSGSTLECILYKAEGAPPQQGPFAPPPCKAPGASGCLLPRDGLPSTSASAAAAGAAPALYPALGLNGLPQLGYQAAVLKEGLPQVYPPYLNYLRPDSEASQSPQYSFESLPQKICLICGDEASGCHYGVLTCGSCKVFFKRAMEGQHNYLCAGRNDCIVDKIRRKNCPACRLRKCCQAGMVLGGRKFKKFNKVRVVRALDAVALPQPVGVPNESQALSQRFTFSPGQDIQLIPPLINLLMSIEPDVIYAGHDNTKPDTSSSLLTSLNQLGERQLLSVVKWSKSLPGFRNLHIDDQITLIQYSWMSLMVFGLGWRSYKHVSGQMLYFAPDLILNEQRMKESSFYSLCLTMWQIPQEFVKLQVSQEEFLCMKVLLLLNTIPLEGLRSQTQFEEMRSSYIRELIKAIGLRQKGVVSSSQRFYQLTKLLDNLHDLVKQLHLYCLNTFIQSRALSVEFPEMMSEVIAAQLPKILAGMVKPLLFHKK
Outline: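 PR-UAS-bla HEK 293T cells (beta-lactamase reporter under UAS) in 2% charcoal-stripped FBS, dosed with 23 nL compound after 6 hr, incubated 16hr at 37C. LiveBLAzer B/G FRET substrate added, fluorescence read after 2 hours.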

[3] = target: Progesterone receptor (Homo sapiens) (UniProt P06401); experiment: qHTS assay to identify small molecule antagonists of the progesterone receptor (PR) signaling pathway (AID 1346795; active means well fitted inhibition curve with a large enough effect in the signal ratio in the repeat runs, not every such curve was filed as active; the % refers to the signal ratio; further: potency means the concentration at half of the fitted maximal effect)
Outline: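 PR-UAS-bla HEK293T cells with beta-lactamase reporter under UAS control, in 2% charcoal-stripped FBS, treated with compounds plus 1 nM promegestone (R5020, final) for 16 hr at 37C. Read-out: FRET beta-lactamase substrate fluorescence after 2 hr at room temperature.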

[4] = qHTS assay to identify small molecule antagonists of the progesterone receptor (PR) signaling pathway - cell viability counter screen (AID 1346798); further: series mostly up to about 92 µM; nearly all actives have a fitted effect of over 50% in size
Outline: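 PR-UAS-bla HEK293T cells, 3,000/well in 2% charcoal-stripped FBS medium, dosed with compounds plus R5020 agonist and incubated 16 h at 37C. Viability then measured in the same wells by CellTiter-Glo luminescence after 30 min at RT.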

[5] = qHTS assay to identify small molecule agonists of the progesterone receptor (PR) signaling pathway - cell viability counter screen (AID 1346799; calls by dose curve; further: nearly all actives have a fitted effect of over 45% in size)
Outline: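 Counter screen in the PR-UAS-bla HEK293T wells (2% charcoal-stripped FBS, 16 h compound exposure at 37 C) after the bla read. CellTiter-Glo added, 30 min at room temperature, luminescence read as cell viability.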

[6] = qHTS assay to identify small molecule antagonists of the TGF-beta/Smad signaling pathway - cell viability counter screen (AID 1346824); further: nearly all actives have a fitted effect of over 50% in size
Outline: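 SBE-bla HEK 293T cells were plated overnight at 37 C, then given compounds in DMSO plus TGF-beta1 (added as 0.25 ng/mL solution) for 5 hr. After the bla read, CellTiter-Glo was added to the same wells and luminescence read after 30 min at room temperature.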

[7] = qHTS assay to identify small molecule agonists of the TGF-beta/Smad signaling pathway - cell viability counter screen (AID 1346829); further: top concentration of the series differs between compounds; nearly all actives have a fitted effect of over 45% in size
Outline: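 HEK 293T SBE-bla line, 5 hr compound exposure at 37 C, multiplexed CellTiter-Glo viability read by luminescence.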

[8] = qHTS assay to identify small molecule agonists of the TGF-beta/Smad signaling pathway (AID 1346859; active means well fitted activation curve with a large enough effect in the signal ratio in the repeat runs, not every such curve was filed as active; the % refers to the signal ratio; further: series mostly up to about 77 µM)
Outline: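 SBE-bla HEK293T cells plated overnight, then compound exposure for 5 h at 37 C. Beta-lactamase reporter read with LiveBLAzer B/G FRET substrate after 2 h at room temperature, fluorescence at 405 nm excitation, 460/530 nm emission.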

[9] = target: Thyrotropin-releasing hormone receptor (Homo sapiens) (UniProt P34981); experiment: qHTS assay to identify small molecule antagonists of the thyrotropin-releasing hormone receptor (TRHR) signaling pathway (AID 1346877; active means well fitted inhibition curve with a large enough effect in the repeat runs, not every such curve was filed as active; further: series mostly up to about 51 µM)
Chain of Thyrotropin-releasing hormone receptor (Homo sapiens) (P34981 whole entry, looked up): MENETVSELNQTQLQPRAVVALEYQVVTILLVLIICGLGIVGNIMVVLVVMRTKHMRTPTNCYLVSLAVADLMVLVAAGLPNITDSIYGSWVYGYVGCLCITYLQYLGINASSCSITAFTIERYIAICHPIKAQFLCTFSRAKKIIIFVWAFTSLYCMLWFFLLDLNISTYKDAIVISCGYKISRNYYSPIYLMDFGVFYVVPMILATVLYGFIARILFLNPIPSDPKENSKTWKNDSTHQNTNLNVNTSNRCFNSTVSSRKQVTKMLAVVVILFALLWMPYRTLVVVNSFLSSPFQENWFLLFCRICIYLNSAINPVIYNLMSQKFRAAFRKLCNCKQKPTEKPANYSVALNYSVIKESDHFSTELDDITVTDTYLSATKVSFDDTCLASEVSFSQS
Outline: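 In this cell-based calcium flux format, HEK293 cells expressing TRHR received test compound for 5 min before the agonist TRH (1 nM final). Dye loading lasted 2 h at 37 °C.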

[10] = target: Thyrotropin-releasing hormone receptor (Homo sapiens) (UniProt P34981); experiment: qHTS assay to identify small molecule agonists of the thyrotropin-releasing hormone receptor (TRHR) signaling pathway (AID 1346891; calls by dose curve; further: series mostly up to about 58 µM)
Outline: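 HEK293 cells expressing TRHR plated 18 h at 37 C/5% CO2, calcium dye-loaded 2 h at 37 C, then compound added (agonist mode); kinetic calcium fluorescence read 3 min at 1 s intervals; 15 concentrations in triplicate.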
On the % scale 0 is the no-effect control and ±100 the full control effect.

NC(N)=NCCN1CCCCCCC1
inactive: activity change, negative = cytotoxicity [1] 3.85% [at 0.349 µM] | activation [2] -1.69% [at 0.349 µM] | activity change, negative = inhibition [3] 0.475% [at 0.348 µM] | activity change, negative = cytotoxicity [4] -0.514% [at 0.348 µM] | activity change, negative = cytotoxicity [5] 0.507% [at 0.349 µM] | viability change, negative = cytotoxic [6] 2.08% [at 0.29 µM] | activity change, negative = cytotoxicity [7] -17.1% [at 0.29 µM] | activation [8] 0.678% [at 0.29 µM]

O=C(O)CCCC[P+](c1ccccc1)(c1ccccc1)c1ccccc1
inactive: Potency [1] | Potency [2] | Potency [3] | Potency [4] | Potency [5] | outcome [6] | outcome [7] | outcome [8]

CN1[C@@H]2CC[C@H]1CC(OC(=O)C(O)c1ccccc1)C2 (some centres undefined)
inactive: Potency [1] | Potency [2] | Potency [3] | Potency [4] | Potency [5] | outcome [6] | outcome [7] | outcome [8] | outcome [9] | Potency [10]

CCCCCCC#CC(=O)OC
inactive: Potency [1] | Potency [2] | Potency [3] | Potency [4] | Potency [5] | outcome [6] | outcome [7] | outcome [8] | outcome [9] | Potency [10]

CC(=O)Oc1cccc(C)c1
inactive: Potency [1] | Potency [2] | Potency [3] | Potency [4] | Potency [5] | outcome [6] | outcome [7] | outcome [8] | outcome [9] | Potency [10]

CC(CO)(CO)[N+](=O)[O-]
inactive: Potency [1] | Potency [2] | Potency [3] | Potency [4] | Potency [5] | outcome [6] | outcome [7] | outcome [8] | outcome [9] | Potency [10]

C=CCOCC(O)CO (centres undefined)
inactive: Potency [1] | Potency [2] | Potency [3] | Potency [4] | Potency [5] | outcome [6] | outcome [7] | outcome [8] | outcome [9] | Potency [10]

O=C(O)c1cn(C2CC2)c2cc(N3CCNCC3)c(F)cc2c1=O
inactive: Potency [1] | Potency [2] | Potency [3] | Potency [4] | Potency [5] | outcome [6] | outcome [7] | outcome [8]

CC1(C)OC[C@@H](COC(=O)CCc2ccc(OC[C@@H](O)CNCCNC(=O)N3CCOCC3)cc2)O1
inactive: Potency [1] | Potency [2] | Potency [3] | Potency [4] | Potency [5] | outcome [6] | outcome [7] | outcome [8] | outcome [9] | Potency [10]

O=C(c1ccccc1O)c1ccccc1O
active: Potency [3] 27 µM
inactive: Potency [1] | Potency [2] | Potency [4] | Potency [5] | outcome [6] | outcome [7] | outcome [8]

CC[N+](CC)(CC)CCOc1cccc(OCC[N+](CC)(CC)CC)c1OCC[N+](CC)(CC)CC
inactive: Potency [1] | Potency [2] | Potency [3] | Potency [4] | Potency [5] | outcome [6] | outcome [7] | outcome [8]

CCN(CC#N)c1cccc(C)c1
inactive: Potency [1] | Potency [2] | Potency [3] | Potency [4] | Potency [5] | outcome [6] | outcome [7] | outcome [8]

Cc1ccnc(NS(=O)(=O)c2ccc(N)cc2)n1
inactive: Potency [1] | Potency [2] | Potency [3] | Potency [4] | Potency [5] | outcome [6] | outcome [7] | outcome [8]

CO[Si](C)(OC)c1ccccc1
inactive: Potency [1] | Potency [2] | Potency [3] | Potency [4] | Potency [5] | outcome [6] | outcome [7] | outcome [8] | outcome [9] | Potency [10]

Cc1c(N)c(=O)n(-c2ccccc2)n1C
inactive: Potency [1] | Potency [2] | Potency [3] | Potency [4] | Potency [5] | outcome [6] | outcome [7] | outcome [8] | outcome [9] | Potency [10]

O=C(CO)[C@@H](O)[C@H](O)[C@@H](O)CO
inactive: Potency [1] | Potency [2] | Potency [3] | Potency [4] | Potency [5] | outcome [6] | outcome [7] | outcome [8] | outcome [9] | Potency [10]

CC/C=C\CCOC(C)OCC (centres undefined)
inactive: Potency [1] | Potency [2] | Potency [3] | Potency [4] | Potency [5] | outcome [6] | outcome [7] | outcome [8] | outcome [9] | Potency [10]

C=C(C)C(=O)OCC(O)CO (centres undefined)
inactive: Potency [1] | Potency [2] | Potency [3] | Potency [4] | Potency [5] | outcome [6] | outcome [7] | outcome [9] | Potency [10]

CC(C)(C#N)Nc1nc(Cl)nc(NC2CC2)n1
inactive: Potency [1] | Potency [2] | Potency [3] | Potency [4] | Potency [5] | outcome [6] | outcome [7] | outcome [8] | outcome [9] | Potency [10]

CC(C)=CCC/C(C)=C/C#N
inactive: Potency [1] | Potency [2] | Potency [3] | Potency [4] | Potency [5] | outcome [6] | outcome [7] | outcome [8] | outcome [9] | Potency [10]

C=CN1CCCCCC1=O
inactive: Potency [1] | Potency [2] | Potency [3] | Potency [4] | Potency [5] | outcome [6] | outcome [7] | outcome [9] | Potency [10]

CCO[Si](OCC)(OCC)c1ccccc1
inactive: Potency [1] | Potency [2] | Potency [3] | Potency [4] | Potency [5] | outcome [6] | outcome [7] | outcome [8] | outcome [9] | Potency [10]

CC(=O)NC(=O)c1ccccc1O
inactive: Potency [1] | Potency [2] | Potency [3] | Potency [4] | Potency [5] | outcome [6] | outcome [7] | outcome [8] | outcome [9] | Potency [10]

CC(C)C1CCC(O)CC1 (centres undefined)
inactive: Potency [1] | Potency [2] | Potency [3] | Potency [4] | Potency [5] | outcome [6] | outcome [7] | outcome [8] | outcome [9] | Potency [10]
